Among the data in PubChem BioAssay AID1240 (Sanford-Burnham Center for Chemical Genomics, 2008) are displacement values, retold here.

Hit rate of the full screen: of about 50,000 compounds, about 800 (1.6%) showed an effect of 50% or more. Many of the other results were omitted from the sample, so strong results are more common in it than they were.

Sequence of Bcl-2-like protein 10 (Homo sapiens) (Q9HD36 whole entry, looked up): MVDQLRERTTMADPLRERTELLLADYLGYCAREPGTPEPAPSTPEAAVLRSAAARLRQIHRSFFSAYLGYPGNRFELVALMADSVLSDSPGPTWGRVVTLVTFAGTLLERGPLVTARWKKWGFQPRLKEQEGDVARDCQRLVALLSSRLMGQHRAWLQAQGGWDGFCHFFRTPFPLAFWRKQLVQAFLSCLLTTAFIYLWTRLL

The test concerns the target Bcl-2-like protein 10 (Homo sapiens) (UniProt Q9HD36). The test can be described thus: TR3 peptide-Bcl-B binding displacers, biochemical primary FP assay, phenotype converters (AID 1240).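 Further: 0% = Bcl-B with tracer peptide and DMSO and 100% = tracer peptide lacking Bcl-B.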 The following applies: GST-Bcl-B / FITC-TR3 peptide fluorescence polarization; stronger effect = higher value; compound at 3.75 mg/L.
`CCOC(=O)C1=C(C)NC(=O)CC1c1ccccc1I` (stereo not drawn): the displacement came out at -10.7%.

Regarding `COc1ccc(-n2nc3cc(C)c(NC(=O)c4ccc(Br)o4)cc3n2)cc1`, the displacement worked out at 117%.

On to `COc1cccc2c1NC(c1ccc(Cl)cc1)C1CC=CC21` (stereo not drawn), for which the displacement is 9.1%.

Consider `O=C1CC(N2CCN(c3ccccc3)CC2)C(=O)N1c1ccc(I)cc1` (stereo not drawn), for which the displacement is -0.8%.

`COc1cccc(/C=C2\SC(=S)N(C3CCCCC3)C2=O)c1O`: the displacement turned out to be -3.3%.

On to `Cc1ccc2nsnc2c1NC(=O)c1ccc(-c2cccc(Cl)c2)o1`, for which the displacement was 1.4%.

On to `O=C(CSCc1ccccc1)Nc1nnc(/C=C/c2ccccc2)s1`, for which the displacement was 39.9%.

As for `O=C1/C(=C/C=C/c2ccccc2)SC(=S)N1Cc1ccco1`, the displacement was 99.7%.

For the compound `CCOC(=O)C1=C(N)Oc2ccc3ccccc3c2C1c1ccc(Cl)cc1` (stereo not drawn), the displacement is -10.4%.

With `CCOc1ccc(Br)cc1/C=N\NC(=O)c1cc(C)[nH]n1`, the displacement amounted to -2.6%.

For the compound `CC1=C(C(=O)OC(C)C)C(c2ccccc2)N2C(=O)CCSC2=N1` (stereo not drawn), the displacement is 61.6%.

Regarding `COc1ccc(C2SCC(=O)N2CCc2ccc(OC)c(OC)c2)c(OC)c1` (stereo not drawn), the displacement amounted to -6.4%.

As to `Cc1onc(-c2c(Cl)cccc2Cl)c1C(=O)N1CCN(Cc2ccccc2)CC1`, the displacement stood at 0.2%.

For `COc1ccc(C(=O)/C=C/Nc2ccccc2F)cc1`, the displacement worked out at 5.6%.

`Cc1ccc(CN2CCN(/N=C\c3cc(Br)ccc3O)CC2)cc1`: the displacement was -6%.

Regarding `Cc1onc(-c2c(F)cccc2Cl)c1C(=O)NCc1ccccn1`, the displacement is -5.5%.

Consider `COc1cc(OC)cc(C(=O)Nc2cc(-c3nc4cc(Cl)ccc4o3)ccc2C)c1`, for which the displacement was 110%.

Regarding `O=C(Nc1ccc(F)cc1)c1ccco1`, the displacement came to 12.9%.

Turning to `Cc1ccc(-c2csc(-c3cc4ccccc4oc3=O)n2)cc1`, the displacement was found to be 154%.

For the compound `COC(=O)c1cc(N=NC2=C(O)CC(C)(C)CC2=O)cc(C(=O)OC)c1`, the displacement came to -7.3%.

Consider `Cc1ccc(C)c(NC(=O)c2c(-c3ccccc3Cl)noc2C)c1`, for which the displacement was found to be 9.9%.

Consider `Cc1c(/C=C/c2nc3ccccc3c(=O)n2C)c2ccccc2n1C`, for which the displacement is 3%.

Consider `CC(=O)NC1=NC(=O)/C(=C\c2ccc(-c3ccccc3C(=O)O)o2)S1`, for which the displacement came to 14.5%.

Turning to `N#C/C(=C\c1ccco1)c1nc(-c2ccccc2)cs1`, the displacement stood at 58.3%.

With `COc1ccc(/C=C2/SC(=O)N(CC(=O)Nc3cc(C)on3)C2=O)cc1OC`, the displacement was 12.8%.

Consider `CC(=O)Nc1ccccc1NC(=O)c1ccc(Cl)cc1`, for which the displacement amounted to 11.4%.

Consider `CC(=O)Oc1ccccc1/C=C1\C=C(c2ccc(Cl)cc2)OC1=O`, for which the displacement stood at 108%.

For the compound `Cc1ccc(-c2nn(-c3ccccc3)cc2C=O)o1`, the displacement is -0.3%.

As for `COc1cc(/C=C2\C(=O)NN(c3ccccc3)C2=O)ccc1OCc1ccccc1F`, the displacement was 8.9%.

Take `COc1ccc(-c2csc(/C(C#N)=C\c3ccc(C)s3)n2)cc1`: the displacement stood at 115%.

As for `O=c1oc2cc(O)ccc2cc1-c1csc(-c2ccc(-c3ccccc3)cc2)n1`, the displacement was 116%.

Regarding `CC(C)C(=O)Nc1ccc(Cl)cc1C(=O)O`, the displacement is 8.1%.

With `C/C(=N\Nc1nc(C)cc(-c2ccccc2)n1)c1cccc(N)c1`, the displacement is -15.5%.

As for `Oc1c(Cl)cc(Br)cc1/C=N/Nc1nc(N2CCOCC2)nc(N2CCOCC2)n1`, the displacement is 9.3%.

`CCOC(=O)c1cc(CC)sc1NC(=O)c1cc([N+](=O)[O-])ccc1N1CCN(CC)CC1`: the displacement was -2.3%.

For the compound `CCOC(=O)C1=C(C)N=c2s/c(=C\c3ccc(NC(C)=O)cc3)c(=O)n2C1c1ccc(OC)cc1` (stereo not drawn), the displacement is 116%.

In the case of `CCOC(=O)C(C)Oc1cc2oc(=O)cc(-c3ccccc3)c2cc1CC` (stereo not drawn), the displacement is 11%.

As to `O=C1/C(=C/c2cccc3ccccc23)SC(=S)N1Cc1ccco1`, the displacement came to 79.2%.

With `CCN(Cc1ccccc1)C(=O)c1ccccc1[N+](=O)[O-]`, the displacement was -11.3%.

For the compound `CC(C)CC(NC(=O)c1ccccc1)C(=O)OCC(=O)N1c2ccccc2Sc2ccccc21` (stereo not drawn), the displacement is 9.1%.

On to `CN(C)c1ccc(/C=C/C=C2/SC(N)=NC2=O)cc1`, for which the displacement was -17.2%.

In the case of `O=C(c1ccccc1)c1ccc(N=Cc2ccc([N+](=O)[O-])s2)cc1`, the displacement is 8.8%.

Turning to `C=CCN1C(=O)/C(=C\C=C\c2ccccc2)SC1=S`, the displacement was 6.3%.

`O=C1/C(=C/c2ccc(-c3cc(Cl)ccc3Cl)o2)SC(=S)N1Cc1ccco1`: the displacement was determined as 14.1%.

Turning to `O=C(CCCN1C(=O)/C(=C\c2ccc(F)cc2)SC1=S)Nc1cc([N+](=O)[O-])ccc1O`, the displacement is 114%.

In the case of `O=c1[nH]c(=O)n(-c2ccccc2Cl)c(O)c1C=Nc1ccc(Cl)cc1`, the displacement is 18.6%.

As to `O=C1c2ccccc2-c2onc3ccc(Cl)c1c23`, the displacement was 40.4%.

For the compound `Cc1ccc(S(=O)(=O)Oc2ccc(/C=C3\SC(N)=NC3=O)cc2Br)cc1`, the displacement worked out at 1.8%.

`Cc1cc(/C=C2\C(=O)NC(=O)N(c3ccc4c(c3)OCO4)C2=O)c(C)n1-c1cccnc1`: the displacement was 136%.

`CCN1C(=O)/C(=C\c2cn(Cc3ccccc3)c3ccccc23)SC1=S`: the displacement was 3.3%.

Turning to `COc1cc(/C=C2/SC(=S)N(c3ccccc3)C2=O)ccc1OC(=O)c1ccc(F)cc1`, the displacement turned out to be 4.7%.

As to `COc1ccc(Cn2c(O)c(/C=C3\C=CC=N3)c(=O)[nH]c2=O)cc1`, the displacement came to 12.5%.

In the case of `COc1ccc(-c2nnc(-c3cccc([N+](=O)[O-])c3)o2)cc1`, the displacement is 5.8%.

Consider `N#Cc1c(NC(=O)c2ccc(S(=O)(=O)c3ccccc3)cc2)sc2c1CCCC2`, for which the displacement came to 83.9%.

As for `CCOc1ccc2nc(NC(=O)c3ccccc3C(=O)O)sc2c1`, the displacement was -7%.

For the compound `Brc1ccc(CN2CCN(C3CCN(Cc4ccccc4)CC3)CC2)cc1`, the displacement is -15.5%.

`Cc1cc(=O)n2cc(Br)ccc2n1`: the displacement was found to be 0.1%.

`O=C1S/C(=C\c2ccc(Br)cc2)C(=O)N1c1ccc(Cl)cc1`: the displacement was found to be -3.3%.

`O=C(N/N=C/c1ccc(O)c(O)c1)c1cccc(F)c1`: the displacement worked out at -6.6%.

`CCOC(=O)C1=C(C)N=c2s/c(=C\c3ccc(I)cc3)c(=O)n2C1c1ccc(OC)c(OC)c1` (stereo not drawn): the displacement was determined as 111%.

Take `CC(=O)NC1=NC(=O)/C(=C\c2sccc2C)S1`: the displacement amounted to 98.2%.

For the compound `Cc1cc(/C=C2/SC(=O)NC2=O)c(C)n1-c1cccnc1`, the displacement was 0.8%.

Regarding `COc1ccc(S(=O)(=O)N(CC(=O)Nc2ccc(C)c(C)c2)c2ccc(C)cc2)cc1OC`, the displacement worked out at 17.2%.

With `O=[N+]([O-])c1ccc(-c2ccc(/C=C/c3ccc4ccccc4n3)o2)cc1`, the displacement worked out at 14.8%.

Regarding `C=CCN1C(=O)/C(=C\c2cn(C)c3ccccc23)C(=O)NC1=S`, the displacement is -18.2%.

In the case of `Cc1ccccc1NC(=O)c1c(N)sc2c1CCCC2`, the displacement was 12.7%.

For the compound `COc1ccc2[nH]c3c(c2c1)CCn1c-3nc2scc(-c3ccccc3)c2c1=O`, the displacement was 0.2%.

For the compound `Fc1cc(F)c(F)c(SCCc2ccncc2)c1F`, the displacement is 5.9%.

Take `NC(=O)c1cc(NC(=O)c2cc3ccccc3cc2O)cc(C(N)=O)c1`: the displacement was determined as -4.2%.

Consider `COc1ccccc1NS(=O)(=O)c1cccc2c1C(=O)c1ccccc1C2=O`, for which the displacement was 3%.

For `NC(=O)c1ccc(NC(=O)C2CCCC2)cc1`, the displacement came to -4%.

As to `CCOC(=O)C1=C(O)/C(=C/c2ccc(O)c(OCC)c2)SC1=Nc1ccc([N+](=O)[O-])cc1`, the displacement was -5.5%.

Take `O=C(Nc1cccc(Oc2ccc3c(c2)C(=O)N(c2ccccc2)C3=O)c1)c1cccc([N+](=O)[O-])c1`: the displacement was 12.7%.

In the case of `CCOC(=O)C1=C(O)/C(=C/c2cc(OC)c(OC)c(OC)c2)SC1=Nc1ccc(C)cc1`, the displacement is -5.5%.

For `N#CC(C#N)=Cc1cn(-c2ccccc2)nc1-c1ccc(-c2ccc([N+](=O)[O-])cc2)o1`, the displacement is -5.9%.

With `COCCOC(=O)c1ccc(NC(=O)c2ccccc2CCc2ccccc2)cc1`, the displacement was 7.1%.

With `O=C1/C(=C/c2ccco2)SC(=S)N1c1cccc(C(F)(F)F)c1`, the displacement was 15.4%.

For the compound `COc1ccc(C2C(C(C)=O)=C(Nc3ccc(Br)cc3)CC(C)(O)C2C(C)=O)cc1` (stereo not drawn), the displacement was 90.9%.

`CCC1S/C(=N/N=C/c2ccc3c(c2)OCO3)NC1=O` (stereo not drawn): the displacement came out at -13.8%.

Consider `Cc1ccc([N+](=O)[O-])cc1NC(=O)CCCOc1ccccc1`, for which the displacement was 8.1%.

In the case of `Nc1n[nH]c(N)c1N=Nc1cccc(C(F)(F)F)c1`, the displacement came out at -2.4%.

On to `CCOC(=O)C1=C(C)N=c2s/c(=C\c3ccc(-c4ccccc4C(=O)O)o3)c(=O)n2C1c1cccc(OC)c1` (stereo not drawn), for which the displacement is -23.4%.

In the case of `O=C(Nc1ncc(Cc2ccc(F)cc2)s1)C1CCCO1` (stereo not drawn), the displacement is 15.4%.

`CCOCCOC(=O)c1ccc(NC(=O)COc2ccc(C)cc2C)cc1`: the displacement was found to be -9%.

`Cc1onc(-c2ccccc2Cl)c1C(=O)Nc1sc(C)c(C)c1C(=O)OC(C)C`: the displacement was -6.3%.

Turning to `CN1C(=O)NC(=O)/C(=C\c2ccc(Cl)cc2Cl)C1=O`, the displacement was 3.8%.

For the compound `C/C=C/COC(=O)C1=C(C)NC(=O)NC1c1cc(Cl)c(O)c(OC)c1` (stereo not drawn), the displacement was 8.4%.

For the compound `CCC1=NN2C(=N)/C(=C/c3ccc(OC)c(OC)c3)C(=O)N=C2S1`, the displacement was -1.4%.

Consider `CCOC(=O)C1=C(O)CSC1=Nc1ccc(C)cc1`, for which the displacement is -15.6%.

`COc1cccc(-c2csc(-c3cc4cccc(OC)c4oc3=O)n2)c1`: the displacement was -23.1%.

Turning to `Cc1oc2cc(OCC(=O)OCc3ccccc3)ccc2c(=O)c1-c1nc2ccccc2s1`, the displacement is 11.3%.

For `CCOc1ccc(/C=C2\C(=O)NC(=O)N(c3ccccc3C)C2=O)cc1Cl`, the displacement came to 0.3%.

`Cc1cc(C=C2C(=O)NC(=S)NC2=O)c(C)n1-c1ccc(N2CCOCC2)cc1`: the displacement is 22.3%.

As to `COc1ccc(NC(=O)c2ccc(S(=O)(=O)N3CCOCC3)cc2)c2ccccc12`, the displacement was -8.9%.

`Cc1ccc(C23CC4CC(CC(C(=O)Nc5ccc(F)cc5F)(C4)C2)C3)cc1`: the displacement is -3.1%.

As to `CCN1C(=O)c2cccc3c(NC(=O)c4ccc(Cl)s4)ccc1c23`, the displacement was found to be 11.6%.

Turning to `COc1cc(/C=C/c2cc(C(F)(F)F)[nH]c(=O)n2)cc(OC)c1OC`, the displacement was 2.7%.

As to `COc1ccc(Nc2ncnc3ccc(C)cc23)cc1`, the displacement is 9%.

Consider `COc1ccc(C2=NC(=Cc3ccc(Br)cc3)C(=O)O2)cc1`, for which the displacement turned out to be 22.5%.

Regarding `N#C/C(=C\c1cccs1)c1nc(-c2ccc(Br)cc2)cs1`, the displacement was 5.9%.

In the case of `O=C1OC(c2ccccc2F)=N/C1=C\c1cccc(I)c1`, the displacement is -0.4%.

For `C=CCN1C(=O)/C(=C\c2ccc(-c3ccccc3Cl)o2)SC1=S`, the displacement amounted to 149%.

Consider `CCOC(=O)c1c(NC(=O)c2ccc(Cl)cc2Cl)sc(C(N)=O)c1C`, for which the displacement was found to be 88.7%.

As for `COc1ccc(-c2nc3c(n2O)CCC/C3=N\O)cc1OC`, the displacement stood at 16.6%.

As for `COc1ccc(COCC(O)CN2CC(C)OC(C)C2)cc1OC` (stereo not drawn), the displacement stood at 4%.

For `O=C1/C(=C/c2cn(-c3ccccc3)nc2-c2cccs2)SC(=S)N1Cc1ccccc1`, the displacement was 115%.

For the compound `Cc1ccc(-n2cnc3sc(C)c(C)c3c2=O)cc1`, the displacement stood at -0.9%.

In the case of `CCOc1ccc(/C=N\NC(=O)c2ccc(Br)cc2)c(O)c1`, the displacement is 6.9%.
